“And” between values parts separate entries of the source, which are not always exact repeats. Identical values can stand only once. Inconclusive results are not listed. The source made the active and inactive calls. How the source made its calls: active means hit-call score of the fitted dose curve at least 0.9, where 1 is the maximum; inconclusive means response in the unintended direction; inactive means score below 0.9.
What was measured:
[1] = target: rat CYP2A2, Cyp2a2 (gene 24895) (UniProt P15149); test: NVS_ADME_rCYP2A2: NovaScreen (NVS) CYP450-related Enzyme Activity (ADME) Assay for rat CYP2A2 (AID 2283116)
In short: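 Cell-free recombinant rat CYP2A2 activity with fluorogenic substrate, fluorescence read 0.2 h after dosing. Chemicals screened at 10 uM in duplicate, hits then run in concentration-response up to 20 uM; signal loss versus acetonitrile baseline.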

rat CYP2B1, gene 24300 = test: NVS_ADME_rCYP2B1: NovaScreen (NVS) CYP450-related Enzyme Activity (ADME) Assay for rat CYP2B1 (AID 2283117)
In short: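 Recombinant rat CYP2B1 with fluorogenic substrate, read at 0.75 h. Primary screen in duplicate at 10 uM; compounds meeting threshold (e.g., 30% inhibition) re-run in concentration-response up to 20 uM. Fitted against acetonitrile control.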

[2] = target: rat CYP2C12, Cyp2c12 (gene 25011) (UniProt P11510); test: NVS_ADME_rCYP2C12: NovaScreen (NVS) CYP450-related Enzyme Activity (ADME) Assay for rat CYP2C12 (AID 2283119)
In short: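 Cell-free recombinant rat CYP2C12 activity read by fluorescence 0.5 h after dosing; loss of signal versus acetonitrile control. Primary screen in duplicate at 10 uM; actives then run in concentration-response format.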

rat CYP2C6, gene 293989 = test: NVS_ADME_rCYP2C6: NovaScreen (NVS) CYP450-related Enzyme Activity (ADME) Assay for rat CYP2C6 (AID 2283120)
In short: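 Cell-free recombinant rat CYP2C6 with fluorogenic substrate, read by fluorescence 1 h after dosing; acetonitrile as negative control. Primary screen at 10 uM in duplicate, actives then in concentration-response up to 20 uM.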

[3] = target: rat CYP2D1, Cyp2d1 (gene 266684) (UniProt P10633); test: NVS_ADME_rCYP2D1: NovaScreen (NVS) CYP450-related Enzyme Activity (ADME) Assay for rat CYP2D1 (AID 2283122)
In short: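 Cell-free fluorescence enzyme-activity assay on extracted rat CYP2D1 protein, read 0.75 h after dosing. Primary screen in duplicate at 10 uM; qualifying chemicals then run in concentration-response to 20 uM max, loss-of-signal versus acetonitrile baseline.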

[4] = target: rat CYP2D2, Cyp2d26 (gene 25053) (UniProt P10634); test: NVS_ADME_rCYP2D2: NovaScreen (NVS) CYP450-related Enzyme Activity (ADME) Assay for rat CYP2D2 (AID 2283124)
In short: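 Recombinant rat CYP2D2 in a cell-free fluorogenic activity assay, fluorescence read 0.75 h after dosing. Primary screen in duplicate at 10 uM; actives re-run singly in concentration-response to 20 uM, relative to acetonitrile.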

rat CYP3A1, gene 25642 = test: NVS_ADME_rCYP3A1: NovaScreen (NVS) CYP450-related Enzyme Activity (ADME) Assay for rat CYP3A1 (AID 2283126)
In short: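 Cell-free recombinant CYP assay with fluorescent substrate, read 0.5 h after dosing. Screened at 10 uM in duplicate, hits at up to 20 uM in concentration-response; loss of signal versus acetonitrile baseline.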

[5] = target: rat CYP3A2, Cyp3a2 (gene 266682) (UniProt P05183); test: NVS_ADME_rCYP3A2: NovaScreen (NVS) CYP450-related Enzyme Activity (ADME) Assay for rat CYP3A2 (AID 2283128)
In short: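 Cell-free rat CYP3A2 enzyme assay with fluorescent substrate, read 0.5 h after dosing. Primary duplicate screen at 10 uM; actives run in concentration-response up to 20 uM, relative to acetonitrile baseline.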

[6] = target: rat CYP1A2, Cyp1a2 (gene 24297) (UniProt P04799); test: NVS_ADME_rCYP1A2: NovaScreen (NVS) CYP450-related Enzyme Activity (ADME) Assay for rat CYP1A2 (AID 2283115)
Protocol: NVS_ADME_rCYP1A2 is a biochemical, single-readout assay that uses extracted gene-proteins in a cell-free assay. Measurements were taken 1 hour after chemical dosing in a 96-well plate.NVS_ADME_rCYP1A2 is one of one assay component(s) measured or calculated from the NVS_ADME_rCYP1A2 assay. It is designed to make measurements of enzyme activity, a form of enzyme reporter, as detected with fluorescence intensity signals by Fluorescence technology.Data from the assay component NVS_ADME_rCYP1A2 was analyzed into 1 assay endpoint. This assay endpoint, NVS_ADME_rCYP1A2, was analyzed in the positive analysis fitting direction relative to Acetonitrile as the negative control and baseline of activity. Using a type of enzyme reporter, loss-of-signal activity can be used to understand changes in the enzymatic activity as they relate to the gene Cyp1a2. Furthermore, this assay endpoint can be referred to as a primary readout, because this assay has produced multiple assay endpoints where this one serves a enzymatic activity function. To generalize the intended target to other relatable targets, this assay endpoint is annotated to the cyp intended target family, where the subfamily is xenobiotic metabolism.
Binding assays used specific radioligands (tritiated, iodinated) with non-radioactive competitive displacement ligands in agonist or antagonist protocols (as indicated) and various reference compounds and inhibitors to titrate specific binding to receptors and transporters. Most enzyme assays (CYPs, kinases, phosphatases, proteases, HDACs) used recombinant protein and specific substrates (fluorescence mostly, some colorimetric and radioactive) and inhibitors, followed by a biochemical separation of substrate and product. All assays for the biochemical HTS were initially run in duplicate at a single concentration (10 uM for CYP450 assays and 25 uM for all others). […] Each assay was run with positive and negative controls, and concurrent controls on every plate. The follow-up (secondary) screen tested active chemical-pairs in concentration series, as well as a few additional assays not tested in the primary screen, some selected negative inactives, and several cases re-run in the concentration series for confirmatory purposes.

[7] = target: rat CYP2C13, Cyp2c13 (gene 171521) (UniProt P20814); test: NVS_ADME_rCYP2C13: NovaScreen (NVS) CYP450-related Enzyme Activity (ADME) Assay for rat CYP2C13 (AID 2283121)
In short: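 Recombinant rat CYP2C13 with fluorogenic substrate, 0.75 h cell-free incubation; primary screen in duplicate at 10 uM, actives followed in concentration series. Fluorescence loss relative to acetonitrile control indicates inhibition.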

rat CYP2D2, Cyp2d26 (gene 25053), sequence (P10634 whole entry, looked up): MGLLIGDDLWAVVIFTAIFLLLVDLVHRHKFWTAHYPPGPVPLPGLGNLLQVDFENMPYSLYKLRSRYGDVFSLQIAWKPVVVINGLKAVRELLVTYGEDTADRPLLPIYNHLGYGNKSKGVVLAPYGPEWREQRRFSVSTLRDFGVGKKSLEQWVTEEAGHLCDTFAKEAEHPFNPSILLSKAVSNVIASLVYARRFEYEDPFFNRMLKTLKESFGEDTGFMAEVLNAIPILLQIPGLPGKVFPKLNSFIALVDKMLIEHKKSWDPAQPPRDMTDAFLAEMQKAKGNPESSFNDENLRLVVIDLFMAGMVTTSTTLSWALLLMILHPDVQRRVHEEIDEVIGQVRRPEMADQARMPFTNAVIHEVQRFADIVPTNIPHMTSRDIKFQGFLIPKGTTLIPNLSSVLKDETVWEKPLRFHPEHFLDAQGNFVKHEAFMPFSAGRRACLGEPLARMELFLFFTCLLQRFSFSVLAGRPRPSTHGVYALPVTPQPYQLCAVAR
rat CYP2A2, Cyp2a2 (gene 24895), sequence (P15149 whole entry, looked up): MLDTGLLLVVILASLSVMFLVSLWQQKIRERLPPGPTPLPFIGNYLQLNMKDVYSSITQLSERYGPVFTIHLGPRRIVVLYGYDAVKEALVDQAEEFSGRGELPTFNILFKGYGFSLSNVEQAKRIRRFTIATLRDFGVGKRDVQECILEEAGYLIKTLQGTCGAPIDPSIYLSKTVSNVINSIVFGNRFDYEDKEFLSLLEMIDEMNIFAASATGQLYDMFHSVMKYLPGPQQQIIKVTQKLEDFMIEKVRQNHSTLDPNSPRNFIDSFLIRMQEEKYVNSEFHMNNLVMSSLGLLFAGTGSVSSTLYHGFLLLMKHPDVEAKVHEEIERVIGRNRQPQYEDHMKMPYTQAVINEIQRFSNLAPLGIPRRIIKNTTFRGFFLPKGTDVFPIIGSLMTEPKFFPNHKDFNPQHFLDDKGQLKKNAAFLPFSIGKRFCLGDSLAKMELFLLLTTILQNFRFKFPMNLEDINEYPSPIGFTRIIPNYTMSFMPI
rat CYP2C13, Cyp2c13 (gene 171521), sequence (P20814 whole entry, looked up): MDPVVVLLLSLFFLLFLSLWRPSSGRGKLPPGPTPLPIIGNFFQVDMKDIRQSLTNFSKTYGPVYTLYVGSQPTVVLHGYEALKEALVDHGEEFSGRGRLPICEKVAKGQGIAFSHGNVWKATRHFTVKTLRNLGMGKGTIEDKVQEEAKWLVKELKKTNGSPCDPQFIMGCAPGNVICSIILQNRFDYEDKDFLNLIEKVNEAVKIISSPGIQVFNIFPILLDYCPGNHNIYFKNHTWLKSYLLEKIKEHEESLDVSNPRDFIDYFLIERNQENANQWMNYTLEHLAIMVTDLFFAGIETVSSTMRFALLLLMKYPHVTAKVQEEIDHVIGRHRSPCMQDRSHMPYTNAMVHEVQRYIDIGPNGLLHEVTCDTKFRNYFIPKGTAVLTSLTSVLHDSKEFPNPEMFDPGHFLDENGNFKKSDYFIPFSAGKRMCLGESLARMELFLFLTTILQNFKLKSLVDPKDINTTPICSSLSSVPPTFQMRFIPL
rat CYP2C12, Cyp2c12 (gene 25011), sequence (P11510 whole entry, looked up): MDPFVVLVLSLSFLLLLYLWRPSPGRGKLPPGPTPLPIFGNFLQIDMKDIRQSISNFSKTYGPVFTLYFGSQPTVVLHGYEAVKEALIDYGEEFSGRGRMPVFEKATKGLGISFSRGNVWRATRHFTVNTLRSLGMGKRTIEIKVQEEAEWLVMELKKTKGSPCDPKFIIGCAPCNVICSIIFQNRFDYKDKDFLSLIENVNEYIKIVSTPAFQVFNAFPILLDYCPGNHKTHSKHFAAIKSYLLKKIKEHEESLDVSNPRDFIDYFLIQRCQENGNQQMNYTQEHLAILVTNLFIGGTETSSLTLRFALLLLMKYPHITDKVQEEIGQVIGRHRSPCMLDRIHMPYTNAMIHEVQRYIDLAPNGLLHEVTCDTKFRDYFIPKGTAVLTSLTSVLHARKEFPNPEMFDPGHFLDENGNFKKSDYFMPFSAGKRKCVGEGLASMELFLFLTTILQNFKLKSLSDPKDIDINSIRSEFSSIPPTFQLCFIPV
rat CYP2D1, Cyp2d1 (gene 266684), sequence (P10633 whole entry, looked up): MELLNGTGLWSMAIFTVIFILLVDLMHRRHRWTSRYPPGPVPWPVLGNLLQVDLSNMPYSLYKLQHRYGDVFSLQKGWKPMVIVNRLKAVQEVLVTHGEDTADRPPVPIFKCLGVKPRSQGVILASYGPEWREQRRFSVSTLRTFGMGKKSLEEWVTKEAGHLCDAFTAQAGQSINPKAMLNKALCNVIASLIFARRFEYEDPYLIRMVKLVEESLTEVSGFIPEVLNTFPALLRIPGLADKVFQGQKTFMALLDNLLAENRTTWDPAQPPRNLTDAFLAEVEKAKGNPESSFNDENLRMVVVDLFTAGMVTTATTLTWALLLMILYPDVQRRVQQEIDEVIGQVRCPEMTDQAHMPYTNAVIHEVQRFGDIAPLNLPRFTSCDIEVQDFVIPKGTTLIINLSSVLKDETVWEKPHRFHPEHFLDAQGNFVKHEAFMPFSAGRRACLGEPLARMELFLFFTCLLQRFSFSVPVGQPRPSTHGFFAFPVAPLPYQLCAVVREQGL
rat CYP1A2, Cyp1a2 (gene 24297), sequence (P04799 whole entry, looked up): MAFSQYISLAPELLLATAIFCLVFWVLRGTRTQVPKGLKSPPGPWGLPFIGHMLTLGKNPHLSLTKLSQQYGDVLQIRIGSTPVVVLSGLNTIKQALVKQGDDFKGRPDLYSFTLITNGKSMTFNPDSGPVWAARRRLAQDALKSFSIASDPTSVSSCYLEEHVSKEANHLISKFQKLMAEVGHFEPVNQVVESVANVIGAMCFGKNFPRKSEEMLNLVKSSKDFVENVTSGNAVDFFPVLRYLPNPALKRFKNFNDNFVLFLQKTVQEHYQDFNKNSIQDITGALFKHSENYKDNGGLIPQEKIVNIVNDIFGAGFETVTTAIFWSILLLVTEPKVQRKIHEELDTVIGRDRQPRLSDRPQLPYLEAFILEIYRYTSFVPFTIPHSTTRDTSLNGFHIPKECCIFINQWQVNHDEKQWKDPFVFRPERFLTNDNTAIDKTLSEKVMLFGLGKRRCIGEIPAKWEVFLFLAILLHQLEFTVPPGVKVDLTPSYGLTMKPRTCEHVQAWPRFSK
rat CYP3A2, Cyp3a2 (gene 266682), sequence (P05183 whole entry, looked up): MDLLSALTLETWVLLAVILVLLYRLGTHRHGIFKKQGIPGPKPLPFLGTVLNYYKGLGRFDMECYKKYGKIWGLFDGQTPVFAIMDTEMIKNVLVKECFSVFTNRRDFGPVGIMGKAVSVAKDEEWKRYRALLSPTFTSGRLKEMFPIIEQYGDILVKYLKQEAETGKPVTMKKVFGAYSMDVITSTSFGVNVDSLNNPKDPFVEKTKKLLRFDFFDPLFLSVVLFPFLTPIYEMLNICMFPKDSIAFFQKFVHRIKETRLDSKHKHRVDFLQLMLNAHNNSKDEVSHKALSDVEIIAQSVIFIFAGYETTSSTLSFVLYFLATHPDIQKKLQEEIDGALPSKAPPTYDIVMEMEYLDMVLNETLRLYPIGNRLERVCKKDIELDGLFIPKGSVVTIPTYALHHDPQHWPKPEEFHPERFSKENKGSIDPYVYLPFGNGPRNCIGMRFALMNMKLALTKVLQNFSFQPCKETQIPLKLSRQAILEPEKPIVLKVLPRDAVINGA

CCOP(=S)(OCC)Oc1ccc2c(C)c(Cl)c(=O)oc2c1
outcome [1]: inactive | AC50 (rat CYP2B1, gene 24300): 914 nM (active) | AC50 [2]: 0.799 µM (active) | AC50 (rat CYP2C6, gene 293989): 0.452 µM (active) | AC50 [3]: 0.854 µM (active) | outcome [4]: inactive | AC50 (rat CYP3A1, gene 25642): 1.22 µM (active) | AC50 [5]: 0.83 µM (active)

Cc1cc(C2CC2)nc(Nc2ccccc2)n1
outcome [6]: inactive | AC50 [3]: 6.96 µM (active) | AC50 (rat CYP3A1, gene 25642): 10.7 µM (active)

COc1ccc(C(=CC(=O)N2CCOCC2)c2ccc(Cl)cc2)cc1OC
AC50 (rat CYP2C6, gene 293989): 3.98 µM (active) | AC50 (rat CYP3A1, gene 25642): 3.86 µM (active) | AC50 [5]: 6.54 µM (active)

CNc1cnn(-c2cccc(C(F)(F)F)c2)c(=O)c1Cl
outcome [6]: inactive | outcome [4]: inactive | AC50 (rat CYP3A1, gene 25642): 2.91 µM (active) | outcome [5]: inactive

COc1cccc(C(=O)NN(C(=O)c2cc(C)cc(C)c2)C(C)(C)C)c1C
AC50 [7]: 2.64 µM (active) | AC50 (rat CYP3A1, gene 25642): 0.331 µM (active) | AC50 [5]: 0.651 µM (active)

O=[N+]([O-])c1cc(C(F)(F)F)c(Cl)c([N+](=O)[O-])c1Nc1ncc(C(F)(F)F)cc1Cl
outcome [2]: inactive

FC(F)C(F)(F)OCC(Cn1cncn1)c1ccc(Cl)cc1Cl (stereo not given)
AC50 [1]: 74 nM (active) | AC50 (rat CYP2B1, gene 24300): 452 nM (active) | AC50 [2]: 3.95 µM (active) | AC50 (rat CYP2C6, gene 293989): 1.68 µM (active) | AC50 [7]: 0.257 µM (active) | AC50 [3]: 7.86 µM (active) | AC50 [4]: 5.52 µM (active) | AC50 (rat CYP3A1, gene 25642): 3.65 µM (active) | AC50 [5]: 5.51 µM (active)

CCCSP(=O)(OCC)Oc1ccc(Br)cc1Cl (stereo not given)
outcome [6]: inactive | AC50 (rat CYP2C6, gene 293989): 8.28 µM (active) | AC50 [7]: 9.49 µM (active) | AC50 [4]: 8.58 µM (active) | AC50 (rat CYP3A1, gene 25642): 9.45 µM (active) | AC50 [5]: 7.4 µM (active)

CCOP(=S)(OCC)Oc1ccc([N+](=O)[O-])cc1
AC50 (rat CYP2B1, gene 24300): 559 nM (active) | AC50 [2]: 6.18 µM (active) | AC50 (rat CYP2C6, gene 293989): 0.108 µM (active) | AC50 [7]: 10 µM (active) | AC50 [3]: 10 µM (active) | outcome [4]: inactive | AC50 (rat CYP3A1, gene 25642): 6.9 µM (active) | AC50 [5]: 2.86 µM (active)

CSC1=N[C@@](C)(c2ccccc2)C(=O)N1Nc1ccccc1
AC50 [2]: 8 µM (active) | outcome [3]: inactive | AC50 (rat CYP3A1, gene 25642): 2.77 µM (active) | AC50 [5]: 7.11 µM (active)

Nc1c(Cl)cc([N+](=O)[O-])cc1Cl
AC50 [1]: 113 nM (active) | outcome (rat CYP2B1, gene 24300): inactive

CCOP(=O)(OCC)Oc1cc(C)nc(C(C)C)n1
outcome (rat CYP3A1, gene 25642): inactive

S=C1NCCN1
outcome [2]: inactive | outcome (rat CYP3A1, gene 25642): inactive

CC(=NC#N)N(C)Cc1ccc(Cl)nc1
outcome [7]: inactive

CC(C)N(C(=O)SCC(Cl)=C(Cl)Cl)C(C)C
outcome [1]: inactive | outcome (rat CYP2B1, gene 24300): inactive

CC(C1CC1)C(O)(Cn1cncn1)c1ccc(Cl)cc1 (stereo not given)
AC50 [1]: 56.8 nM (active) and 76.2 nM (active) | AC50 (rat CYP2B1, gene 24300): 401 nM (active) and 1.61 µM (active) | AC50 [2]: 3.71 µM (active) | AC50 [7]: 0.0755 µM (active) | AC50 [4]: 3.14 µM (active) and 4.54 µM (active) | AC50 (rat CYP3A1, gene 25642): 0.384 µM (active) | AC50 [5]: 0.771 µM (active)

COP(=O)(OC)SCn1c(=O)oc2cc(Cl)cnc21
AC50 (rat CYP3A1, gene 25642): 9.11 µM (active) | AC50 [5]: 6.18 µM (active)

CCC(=NOC/C=C/Cl)C1=C(O)CC(C2CCOCC2)CC1=O (stereo not given)
outcome [1]: inactive

O=C(O)c1cc(Oc2ccc(C(F)(F)F)cc2Cl)ccc1[N+](=O)[O-]
AC50 (rat CYP3A1, gene 25642): 5.89 µM (active)

CCCCOC(=O)c1ccccc1C(=O)O
AC50 [1]: 2600 nM (active) | outcome (rat CYP2B1, gene 24300): inactive

Reference: PubChem BioAssay (EPA / NIEHS)
